# Measurements published in publication PMC11006913.
# Positions count from the first letter of the chain named.
# How the values were obtained:
# Experiment in all cases: PBM; 200 nM protein, PBS
# Details in all cases: dsDNA, one strand shown
# NKX2-5 [1] = biological target: NKX2-5 (Homo sapiens, UniProt P52952 125-210, R139K)
# NKX2-4 [2] = biological target: T1, NKX2-4 (Homo sapiens, UniProt Q9H2Z4 175-261, P217L)
# T1 sequence: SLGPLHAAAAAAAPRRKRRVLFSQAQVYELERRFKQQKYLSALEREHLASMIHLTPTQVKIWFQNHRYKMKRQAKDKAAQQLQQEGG
# NKX2-4 [3] = biological target: T2, NKX2-4 (Homo sapiens, UniProt Q9H2Z4 175-261, T231S)
# T2 sequence: T1 sequence with L43P, T57S
# NKX2-4 [4] = biological target: T3, NKX2-4 (Homo sapiens, UniProt Q9H2Z4 175-261)
# T3 sequence: T1 sequence with L43P
# NKX2-6 [5] = biological target: T4, NKX2-6 (Homo sapiens, UniProt A6NCS4 118-204, R150C)
# T4 sequence: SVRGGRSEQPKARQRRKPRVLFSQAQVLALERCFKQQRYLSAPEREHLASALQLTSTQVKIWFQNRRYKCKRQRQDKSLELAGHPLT
# NKX2-6 [6] = biological target: T5, NKX2-6 (Homo sapiens, UniProt A6NCS4 118-204)
# T5 sequence: T4 sequence with C33R
# NKX2-4 [7] = biological target: T6, NKX2-4 (Homo sapiens, UniProt Q9H2Z4 175-261, R246Q)
# T6 sequence: T1 sequence with L43P, R72Q
# NKX2-6 [8] = biological target: T7, NKX2-6 (Homo sapiens, UniProt A6NCS4 118-204, F151L)
# T7 sequence: T4 sequence with C33R, F34L
# NKX3-2 [9] = biological target: NKX3-2 (Homo sapiens, UniProt P78367 192-278, P234S)
# Sequence of NKX3-2 (Homo sapiens, UniProt P78367 192-278, P234S) (P78367 192-278 P234S): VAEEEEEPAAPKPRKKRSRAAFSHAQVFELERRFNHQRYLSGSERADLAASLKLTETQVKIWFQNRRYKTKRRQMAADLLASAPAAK
# NKX2-5 [10] = biological target: NKX2-5 (Homo sapiens, UniProt P52952 125-210)
# Sequence of NKX2-5 (Homo sapiens, UniProt P52952 125-210) (P52952 125-210): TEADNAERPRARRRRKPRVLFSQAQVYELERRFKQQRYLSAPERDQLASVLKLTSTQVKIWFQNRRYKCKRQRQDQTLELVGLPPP
# NKX3-2 [11] = biological target: NKX3-2 (Homo sapiens, UniProt P78367 192-278)
# Sequence of NKX3-2 (Homo sapiens, UniProt P78367 192-278) (P78367 192-278): as the sequence (P78367 192-278 P234S) above, with S43P counted along it
# Sequence of NKX2-5 (Homo sapiens, UniProt P52952 125-210, R139K) (P52952 125-210 R139K): as the sequence (P52952 125-210) above, with R15K counted along it
Sequence,binding signal (NKX2-5 [1]),binding signal (NKX2-4 [2]),binding signal (NKX2-4 [3]),binding signal (NKX2-4 [4]),binding signal (NKX2-6 [5]),binding signal (NKX2-6 [6]),binding signal (NKX2-4 [7]),binding signal (NKX2-6 [8]),binding signal (NKX3-2 [9]),binding signal (NKX2-5 [10]),binding signal (NKX3-2 [11])
CCACTTGA,"13.4 upbm affinity estimate (log intensity, higher = more binding, comparable within an allelic series)","12.9 upbm affinity estimate (log intensity, higher = more binding, comparable within an allelic series)","13.3 upbm affinity estimate (log intensity, higher = more binding, comparable within an allelic series)","12.8 upbm affinity estimate (log intensity, higher = more binding, comparable within an allelic series)","12.3 upbm affinity estimate (log intensity, higher = more binding, comparable within an allelic series)","13.9 upbm affinity estimate (log intensity, higher = more binding, comparable within an allelic series)","13.5 upbm affinity estimate (log intensity, higher = more binding, comparable within an allelic series)","11.5 upbm affinity estimate (log intensity, higher = more binding, comparable within an allelic series)","12.5 upbm affinity estimate (log intensity, higher = more binding, comparable within an allelic series)","13.2 upbm affinity estimate (log intensity, higher = more binding, comparable within an allelic series)","12.6 upbm affinity estimate (log intensity, higher = more binding, comparable within an allelic series)"
CCACTCAA,"12.5 upbm affinity estimate (log intensity, higher = more binding, comparable within an allelic series)","12.6 upbm affinity estimate (log intensity, higher = more binding, comparable within an allelic series)","13.1 upbm affinity estimate (log intensity, higher = more binding, comparable within an allelic series)","12.5 upbm affinity estimate (log intensity, higher = more binding, comparable within an allelic series)","11.8 upbm affinity estimate (log intensity, higher = more binding, comparable within an allelic series)","13.4 upbm affinity estimate (log intensity, higher = more binding, comparable within an allelic series)","13.1 upbm affinity estimate (log intensity, higher = more binding, comparable within an allelic series)","10.7 upbm affinity estimate (log intensity, higher = more binding, comparable within an allelic series)","12.6 upbm affinity estimate (log intensity, higher = more binding, comparable within an allelic series)","12.3 upbm affinity estimate (log intensity, higher = more binding, comparable within an allelic series)","12.7 upbm affinity estimate (log intensity, higher = more binding, comparable within an allelic series)"
CCCACTTA,"13 upbm affinity estimate (log intensity, higher = more binding, comparable within an allelic series)","12.7 upbm affinity estimate (log intensity, higher = more binding, comparable within an allelic series)","13 upbm affinity estimate (log intensity, higher = more binding, comparable within an allelic series)","12.6 upbm affinity estimate (log intensity, higher = more binding, comparable within an allelic series)","12.2 upbm affinity estimate (log intensity, higher = more binding, comparable within an allelic series)","13.7 upbm affinity estimate (log intensity, higher = more binding, comparable within an allelic series)","13.1 upbm affinity estimate (log intensity, higher = more binding, comparable within an allelic series)","11.1 upbm affinity estimate (log intensity, higher = more binding, comparable within an allelic series)","13.2 upbm affinity estimate (log intensity, higher = more binding, comparable within an allelic series)","12.9 upbm affinity estimate (log intensity, higher = more binding, comparable within an allelic series)","13.2 upbm affinity estimate (log intensity, higher = more binding, comparable within an allelic series)"
ATTAAGTG,"12.7 upbm affinity estimate (log intensity, higher = more binding, comparable within an allelic series)","12.5 upbm affinity estimate (log intensity, higher = more binding, comparable within an allelic series)","12.9 upbm affinity estimate (log intensity, higher = more binding, comparable within an allelic series)","12.4 upbm affinity estimate (log intensity, higher = more binding, comparable within an allelic series)","11.8 upbm affinity estimate (log intensity, higher = more binding, comparable within an allelic series)","13.7 upbm affinity estimate (log intensity, higher = more binding, comparable within an allelic series)","13 upbm affinity estimate (log intensity, higher = more binding, comparable within an allelic series)","11 upbm affinity estimate (log intensity, higher = more binding, comparable within an allelic series)","12.7 upbm affinity estimate (log intensity, higher = more binding, comparable within an allelic series)","12.6 upbm affinity estimate (log intensity, higher = more binding, comparable within an allelic series)","12.8 upbm affinity estimate (log intensity, higher = more binding, comparable within an allelic series)"
AACCACTT,"12.9 upbm affinity estimate (log intensity, higher = more binding, comparable within an allelic series)","12.7 upbm affinity estimate (log intensity, higher = more binding, comparable within an allelic series)","13.1 upbm affinity estimate (log intensity, higher = more binding, comparable within an allelic series)","12.6 upbm affinity estimate (log intensity, higher = more binding, comparable within an allelic series)","12 upbm affinity estimate (log intensity, higher = more binding, comparable within an allelic series)","13.7 upbm affinity estimate (log intensity, higher = more binding, comparable within an allelic series)","13.2 upbm affinity estimate (log intensity, higher = more binding, comparable within an allelic series)","10.9 upbm affinity estimate (log intensity, higher = more binding, comparable within an allelic series)","12.9 upbm affinity estimate (log intensity, higher = more binding, comparable within an allelic series)","12.8 upbm affinity estimate (log intensity, higher = more binding, comparable within an allelic series)","12.9 upbm affinity estimate (log intensity, higher = more binding, comparable within an allelic series)"
GGTACTTA,"13.1 upbm affinity estimate (log intensity, higher = more binding, comparable within an allelic series)","12.6 upbm affinity estimate (log intensity, higher = more binding, comparable within an allelic series)","13 upbm affinity estimate (log intensity, higher = more binding, comparable within an allelic series)","12.5 upbm affinity estimate (log intensity, higher = more binding, comparable within an allelic series)","12 upbm affinity estimate (log intensity, higher = more binding, comparable within an allelic series)","13.8 upbm affinity estimate (log intensity, higher = more binding, comparable within an allelic series)","13.1 upbm affinity estimate (log intensity, higher = more binding, comparable within an allelic series)","11 upbm affinity estimate (log intensity, higher = more binding, comparable within an allelic series)","12.8 upbm affinity estimate (log intensity, higher = more binding, comparable within an allelic series)","12.9 upbm affinity estimate (log intensity, higher = more binding, comparable within an allelic series)","12.8 upbm affinity estimate (log intensity, higher = more binding, comparable within an allelic series)"
AAGTACCT,"12.6 upbm affinity estimate (log intensity, higher = more binding, comparable within an allelic series)","12.5 upbm affinity estimate (log intensity, higher = more binding, comparable within an allelic series)","12.9 upbm affinity estimate (log intensity, higher = more binding, comparable within an allelic series)","12.4 upbm affinity estimate (log intensity, higher = more binding, comparable within an allelic series)","11.7 upbm affinity estimate (log intensity, higher = more binding, comparable within an allelic series)","13.4 upbm affinity estimate (log intensity, higher = more binding, comparable within an allelic series)","12.9 upbm affinity estimate (log intensity, higher = more binding, comparable within an allelic series)","10.6 upbm affinity estimate (log intensity, higher = more binding, comparable within an allelic series)","12.6 upbm affinity estimate (log intensity, higher = more binding, comparable within an allelic series)","12.4 upbm affinity estimate (log intensity, higher = more binding, comparable within an allelic series)","12.6 upbm affinity estimate (log intensity, higher = more binding, comparable within an allelic series)"
ACCACTTG,"12.8 upbm affinity estimate (log intensity, higher = more binding, comparable within an allelic series)","12.6 upbm affinity estimate (log intensity, higher = more binding, comparable within an allelic series)","13 upbm affinity estimate (log intensity, higher = more binding, comparable within an allelic series)","12.5 upbm affinity estimate (log intensity, higher = more binding, comparable within an allelic series)","11.8 upbm affinity estimate (log intensity, higher = more binding, comparable within an allelic series)","13.5 upbm affinity estimate (log intensity, higher = more binding, comparable within an allelic series)","13.1 upbm affinity estimate (log intensity, higher = more binding, comparable within an allelic series)","10.7 upbm affinity estimate (log intensity, higher = more binding, comparable within an allelic series)","12.6 upbm affinity estimate (log intensity, higher = more binding, comparable within an allelic series)","12.6 upbm affinity estimate (log intensity, higher = more binding, comparable within an allelic series)","12.7 upbm affinity estimate (log intensity, higher = more binding, comparable within an allelic series)"
GTACTTGA,"13 upbm affinity estimate (log intensity, higher = more binding, comparable within an allelic series)","12.8 upbm affinity estimate (log intensity, higher = more binding, comparable within an allelic series)","13.2 upbm affinity estimate (log intensity, higher = more binding, comparable within an allelic series)","12.6 upbm affinity estimate (log intensity, higher = more binding, comparable within an allelic series)","12.1 upbm affinity estimate (log intensity, higher = more binding, comparable within an allelic series)","13.7 upbm affinity estimate (log intensity, higher = more binding, comparable within an allelic series)","13.3 upbm affinity estimate (log intensity, higher = more binding, comparable within an allelic series)","11.1 upbm affinity estimate (log intensity, higher = more binding, comparable within an allelic series)",,"12.8 upbm affinity estimate (log intensity, higher = more binding, comparable within an allelic series)",
CACTTGAG,"13.3 upbm affinity estimate (log intensity, higher = more binding, comparable within an allelic series)","12.9 upbm affinity estimate (log intensity, higher = more binding, comparable within an allelic series)","13.3 upbm affinity estimate (log intensity, higher = more binding, comparable within an allelic series)","12.8 upbm affinity estimate (log intensity, higher = more binding, comparable within an allelic series)","12.1 upbm affinity estimate (log intensity, higher = more binding, comparable within an allelic series)","14 upbm affinity estimate (log intensity, higher = more binding, comparable within an allelic series)","13.5 upbm affinity estimate (log intensity, higher = more binding, comparable within an allelic series)","11.3 upbm affinity estimate (log intensity, higher = more binding, comparable within an allelic series)",,"13.2 upbm affinity estimate (log intensity, higher = more binding, comparable within an allelic series)",
CACTTGAA,"13.2 upbm affinity estimate (log intensity, higher = more binding, comparable within an allelic series)","12.8 upbm affinity estimate (log intensity, higher = more binding, comparable within an allelic series)","13.3 upbm affinity estimate (log intensity, higher = more binding, comparable within an allelic series)","12.7 upbm affinity estimate (log intensity, higher = more binding, comparable within an allelic series)","12.2 upbm affinity estimate (log intensity, higher = more binding, comparable within an allelic series)","13.9 upbm affinity estimate (log intensity, higher = more binding, comparable within an allelic series)","13.5 upbm affinity estimate (log intensity, higher = more binding, comparable within an allelic series)","11.4 upbm affinity estimate (log intensity, higher = more binding, comparable within an allelic series)",,"13.2 upbm affinity estimate (log intensity, higher = more binding, comparable within an allelic series)",
CGGTGCAG,"8.83 upbm affinity estimate (log intensity, higher = more binding, comparable within an allelic series)","9.49 upbm affinity estimate (log intensity, higher = more binding, comparable within an allelic series)","9.46 upbm affinity estimate (log intensity, higher = more binding, comparable within an allelic series)","9.46 upbm affinity estimate (log intensity, higher = more binding, comparable within an allelic series)",,,"9.48 upbm affinity estimate (log intensity, higher = more binding, comparable within an allelic series)",,,"8.91 upbm affinity estimate (log intensity, higher = more binding, comparable within an allelic series)",
TCAAGTGA,"12.5 upbm affinity estimate (log intensity, higher = more binding, comparable within an allelic series)","12.5 upbm affinity estimate (log intensity, higher = more binding, comparable within an allelic series)","13 upbm affinity estimate (log intensity, higher = more binding, comparable within an allelic series)","12.4 upbm affinity estimate (log intensity, higher = more binding, comparable within an allelic series)","11.7 upbm affinity estimate (log intensity, higher = more binding, comparable within an allelic series)","13.5 upbm affinity estimate (log intensity, higher = more binding, comparable within an allelic series)","13.1 upbm affinity estimate (log intensity, higher = more binding, comparable within an allelic series)","10.5 upbm affinity estimate (log intensity, higher = more binding, comparable within an allelic series)",,"12.4 upbm affinity estimate (log intensity, higher = more binding, comparable within an allelic series)",
